From PubChem BioAssay
A selection: hits, their analogues and other compounds. The true share with any hit is near 1.3%.
IL2 activator – IL-2 activation | IL-2 activation reporter assay, cell-based qHTS; stimulated with anti-CD3/CD4/CD28 beads; in transgenic mouse T cells | activation, % (series mostly up to about 46 µM) | 360,000 tested, 0.065% active | AID 652025; in the data active = activation above about 50%; inconclusive = mostly about 30% to 49%; also: 0% is about no effect
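Readout is EGFP and DsRed signal by fluorescent plate cytometry after 18 h at 37 degrees C. Transgenic mouse T cells (750/well) received compound for 60 min before bead stimulation (anti-CD3, anti-CD4, anti-CD28); memory T cells served as non-tolerant control.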
a7 integrin act – activates integrin-mediated alleviation for muscular dystrophy | Potency, µM (doses to about 38.3 µM), inactives show at the top dose activation, actives largely listed as activators | AID 624291 | 350,000 tested, 0.064% active | alpha7betagal myoblasts, beta-gal FDG fluorescence, 48 h;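 also: potency is read from the fitted curve at half-maximal effect; 100% = response of the positive control SU9516; nearly all actives have a fitted effect of over 60% in size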
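alpha7betagal+/- myoblasts (passage 13, 250/well) treated 48 h at 37C with compounds at 1:260 dilution of DMSO stock. Lysed, then beta-galactosidase activity read as FDG fluorescence (ex 480/em 540) after 30 min, with pre-read for autofluorescence.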
Apoferritin bind – candidate novel general anesthetic via apoferritin binding | P02791 | AID 485281 | Potency, µM (highest dose often 77.5 µM), inactives show at the top dose activity change, negative = displacement, usual class: inhibitors | apoferritin/1-aminoanthracene competitive binding, fluorescence | 350,000 tested, 0.074% active; also: potency is read from the fitted curve at half-maximal effect; % is scaled to controls: 0 for no effect and ±100 for the full control effect; nearly all actives have a fitted effect of over 20% in size
Target sequence (P02791 2-175 limits assumed): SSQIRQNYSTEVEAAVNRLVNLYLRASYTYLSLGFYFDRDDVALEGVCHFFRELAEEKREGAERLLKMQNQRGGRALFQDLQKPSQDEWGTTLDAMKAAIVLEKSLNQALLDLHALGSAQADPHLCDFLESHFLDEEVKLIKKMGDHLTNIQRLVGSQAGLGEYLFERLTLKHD
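In PBS, apoferritin at 10 uM is loaded with 1-AMA from a 50% saturated solution. After 10 min of compound exposure at ambient temperature, reduced 535 nm fluorescence indicates probe displacement.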
BRCA1 expr up – activators of BRCA1 expression | Potency, µM (highest dose often 46.1 µM), without a hit: at the highest dose activation, hits mostly activators | 380,000 tested, 1.1% active | MCF7-BRCA1-FFLuc reporter, luminescence, 48 h; response scale: scaled: vehicle 0%, 10 µM genistein 100%; also: potency is read from the fitted curve at half-maximal effect; nearly all actives have a fitted effect of over 80% in size
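Activators of BRCA1 expression were detected as increased firefly luciferase luminescence in engineered MCF7 cells after 48 h compound incubation. Signals were scaled to genistein 10 microM as full activation.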
PKM2 act – PKM2 (human) enzyme activation. P14618. purified PKM2, Kinase-Glo ATP luminescence, activation; response scale: 0% is enzyme alone, no compound. Potency, µM (doses to about 57.5 µM), without a hit: at the highest dose activation, most hits filed as activators. 260,000 tested, 0.34% active; also: potency is read from the fitted curve at half-maximal effect; % is scaled to controls: 0 for no effect and ±100 for the full control effect; nearly all actives have a fitted effect of over 55% in size
Target sequence (P14618 whole entry, looked up): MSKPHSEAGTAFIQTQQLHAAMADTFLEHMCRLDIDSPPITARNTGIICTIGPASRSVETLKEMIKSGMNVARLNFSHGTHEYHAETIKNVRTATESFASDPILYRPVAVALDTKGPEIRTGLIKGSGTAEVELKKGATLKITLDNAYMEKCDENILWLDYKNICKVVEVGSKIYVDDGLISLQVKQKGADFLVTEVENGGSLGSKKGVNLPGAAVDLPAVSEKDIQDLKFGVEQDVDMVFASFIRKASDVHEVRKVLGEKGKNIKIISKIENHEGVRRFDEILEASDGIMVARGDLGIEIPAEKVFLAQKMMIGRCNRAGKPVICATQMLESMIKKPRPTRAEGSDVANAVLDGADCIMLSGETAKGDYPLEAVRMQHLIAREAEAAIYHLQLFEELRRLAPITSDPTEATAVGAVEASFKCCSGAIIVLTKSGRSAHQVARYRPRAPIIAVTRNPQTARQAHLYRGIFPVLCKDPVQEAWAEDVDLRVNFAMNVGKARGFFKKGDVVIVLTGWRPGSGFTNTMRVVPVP
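Purified hPK-M2 (>95%) run at intermediate activity with 0.1 mM ADP and 0.5 mM PEP in 50 mM imidazole pH 7.2, KCl, MgCl2; 1 h room temperature. ATP formed read by Kinase-Glo luminescence; normalized to uninhibited and no-enzyme controls.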
Starred values were filed as active, the others as inactive; ? = inconclusive; . = no result given; ! = repeats disagree; [ ] = dose if it differs, or a comment. Unless noted, calls follow the shape of the dose curve; as a rule, active = well fitted curve in the direction sought with a large enough effect; inconclusive = small, poorly fitted or top-dose-only effect, or another doubt; inactive = no such curve, though single readings can be large; an effect the other way counts as inactive or inconclusive.

SMILES | IL2 activator | a7 integrin act | Apoferritin bind | BRCA1 expr up | PKM2 act
COc1ccc(N2CCN(c3c4c(nc5nncn35)CCC4)CC2)cc1 | . | . | -6% | . | .
Cc1cc(=O)[nH]c(SCc2cn3ccccc3n2)n1 | 1 | -10% | 1% | 3% | 14µM*
COc1ccc(C2=NOC(C(=O)Nc3cc(C)on3)C2)cc1OC (stereo not given) | 0 | 9% | -9% | 1% | 3.5µM*
O=C(CNS(=O)(=O)c1ccc(Br)s1)N1CCCC1 | -1 | 2% | 0% | -6% | 3%
Cc1ccc(/C(N)=N/OC(=O)Cc2cccc3ccccc23)cc1 | -2 | 9% | -5% | 27% | 25µM*
O=C(CNC(=O)c1ccccc1F)N/N=C/c1cccs1 | -4 | 45% | -15% | 10µM* | .
COc1ccc(Cn2c(=O)[nH]c3cc(C(=O)N4CCN(Cc5ccccc5)CC4)ccc3c2=O)cc1 | 0 | -14% | -19% | -64% | 13µM*
COc1ccc(-c2csc(NC(=O)c3ccccc3F)c2C(=O)O)cc1 | -1 | 33% | 1% | 6.3µM* | .
O=C1C=CC(=O)N1CCNc1ncc(C(F)(F)F)cc1Cl | -4 | 0% | ? | -38% | 18µM*
Cc1cnc(-c2nnc(N(C)C(=O)C3CCOC3)s2)cn1 (stereo not given) | 0 | -24% | 4% | 7.9µM* | -10%
O=C(Nc1ccc(F)cc1F)Nc1ccc(F)cc1F | -4 | -21% | -4% | 10µM* | 6%
COc1ccc(/C(N)=N/OC(=O)c2ccc3c(c2)OCO3)cc1 | 1 | 9% | -7% | 3.2µM* | -5%
Cc1ccc(NC(=O)CC2CCCC2)c(Br)c1 | 0 | -24% | ? | 13µM* | .
Cc1cc(C(=O)COC(=O)Cc2c(F)cccc2Cl)c(C)n1C | -3 | 20% | . | 5µM* | .
Cc1ccccc1OCC(=O)Nc1cc(C)c(O)c(-c2nc3ccccc3o2)c1 | . | . | . | 25% | .
O=C(Cc1ccccc1)Nc1ccc(CN2CCOCC2)cc1 | -1 | 6% | -2% | 10µM* | 8%
COc1ccc(-n2nc(C(=O)N3CCCC(C)C3)c3c4ccccc4n(C)c3c2=O)cc1Cl (stereo not given) | . | . | -10% | . | .
COc1ccc(OCC(=O)Nc2ccc(C(=O)OCc3cc(=O)n4nc(C)sc4n3)cc2)cc1 | . | . | -11% | . | .
O=C(CSc1ccccc1)Nc1ccc(N2CCOCC2)cc1 | -1 | -52% | -21% | ? | -6%
O=C(COC(=O)c1c[nH]c2ccccc12)NC1CCCC1 | 0 | ? | . | 7% | .
O=C(Nc1ccccc1)Nc1ccccc1 | -1 | 12% | -1% | ? | .
CC(=O)c1cc(-c2ccc(F)cc2)n(CCC(=O)NC2CCCCC2)c1C | . | . | -10% | . | .
COC1=C2C[C@H](C)C[C@H](OC)[C@@H](O)[C@@H](C)C=C(C)[C@H](OC(N)=O)[C@@H](OC)C=CC=C(C)C(=O)NC(=CC1=O)C2=O | . | . | . | -13% | .
COC(=O)c1ccc(/C=N/OCC(=O)NC2CCCC(C)C2C)cc1 (stereo not given) | -2 | -17% | 11µM* | -60% | 9%
O=C(COc1ccccc1Cl)Nc1ccc2c(c1)OCCO2 | 1 | 23% | -19% | 0% | 1%
SMILES | IL2 activator | a7 integrin act | Apoferritin bind | BRCA1 expr up | PKM2 act
N/C(CS(=O)(=O)c1ccccc1)=N\OC(=O)c1ccc(F)cc1 | -2 | 3% | -10% | 11µM* | -8%
Fc1ccc(-c2nnc(-c3ccc(F)cc3)o2)cc1 | 1 | 10% | -8% | 2.5µM* | -8%
CCOC(=O)c1c(-c2ccc(Br)cc2)csc1NC(=O)c1ccccc1F | . | . | -3% | . | .
O=C(Cc1ccc(O)cc1)NC1CCCCCC1 | 0 | 13% | 1% | 3.5µM* | -6%
Cc1onc(-c2ccccc2)c1CNS(=O)(=O)c1ccccc1 | -2 | 0% | 4% | 0% | 10%
COc1cccc(-c2nnc3sc(-c4ccco4)nn23)c1 | -2 | -24% | -10% | 8.9µM* | -10%
CC1(C)CC(=O)C(C(c2ccc(F)cc2)C2C(=O)CC(C)(C)CC2=O)C(=O)C1 | -2 | 14% | -8% | 6% | 2%
COC(=O)CSc1nc2cc(C)ccc2cc1C#N | 103* | 7% | 55% | ? | 2%
O=c1cccccc1NN=C1CCCCCC1 | -1 | 10% | -22% | 10µM* | -3%
COC(=O)c1ccc(/C=N/OCC(=O)NC2CCCCCCC2)cc1 | -1 | -10% | 7.9µM* | -19% | -7%
CCSc1ccccc1C(=O)Nc1cc(OC)c(OC)c(OC)c1 | -2 | 23% | 4% | -17% | 28µM*
Cc1ccc(/C=C/C(=O)NCc2cccs2)cc1 | 0 | 15% | 4% | ? | -23%
O=C(c1ccccc1)C(I)(I)N1CCOCC1 | . | . | . | 14% | .
CC(=O)c1cccc(NC(=O)Nc2ccc3c(c2)OCO3)c1 | 1 | -3% | -8% | 11µM* | -1%
COc1ccc(-c2nc3ccccc3o2)cc1NC(=O)COc1ccc(C(C)(C)C)cc1 | . | . | -5% | 16% | .
COc1ccc(Cl)cc1NC(=S)NC(=O)c1ccc2c(c1)OCO2 | -5 | 9% | . | -23% | .
CN(C)/C=C/C(=O)c1cnc(-c2cccc(Cl)c2)s1 | 0 | 37% | ? | ? | -1%
COc1ccc(NC(=O)Nc2ccc3[nH]ccc3c2)cc1 | 2 | 16% | . | 3.2µM* | .
CCOc1ccc(Nc2cc(C)nc(N3CCOCC3)n2)cc1 | 1 | -1% | -11% | 12% | -1%
CN(C)c1ccc(N=Nc2ccc(/C=C/c3ccnc4ccccc34)cc2)cc1 | . | . | . | 46% | .
O/N=C(/C[n+]1cccc(Br)c1)c1ccc2ccccc2c1 | . | . | . | -4% | .
Cc1ccc(/C(N)=N/OC(=O)c2ccc3c(c2)OCO3)cc1 | -3 | 2% | -12% | ? | -9%
Cc1ccsc1/C=N\NC(=O)c1cc(C(C)(C)C)[nH]n1 | 1 | -3% | -21% | 5µM* | -12%
C/C=C\C=C\C(=O)N1CC2(CC(c3cccc(NC(=O)CC)c3)=NO2)C[C@H]1C(N)=O (stereo not given in full) | -2 | -2% | -13% | -8% | 7.9µM*
CCOc1ccccc1OCc1nn2c(COc3ccccc3)nnc2s1 | -2 | 19% | -9% | -24% | 0%
Cc1ccc(C)c(NC(=O)CCCn2c(C)c3cnn(-c4ccccc4)c(=O)c3c2C)c1 | . | . | -23% | -9% | .
O=C(CCc1nnc(-c2ccsc2)o1)N1CCc2c(Cl)cccc2C1 | -2 | -10% | -16% | 11µM* | 5%
O=C(Nc1ccc(S(=O)(=O)N(Cc2ccccc2)c2ccccc2)cc1)c1ccc(F)cc1 | . | . | -9% | . | .
